Assay results: PubChem BioAssay (Tox21)
Results filed as inconclusive are left out. Unmarked numbers belong to inactive results. Active and inactive are the calls of the source. Calls follow the shape of the dose curve; as a rule, active = well fitted activation curve with a large enough effect in the signal ratio in the repeat runs (not every such curve was filed as active); inconclusive = weak or mixed curves; inactive = flat fitted curve, though single readings scatter; the % refers to the signal ratio.

Assay: qHTS assay to identify small molecule agonists of H2AX (AID 1224845)
Settings: CHO-K1 phospho-H2AX Ser139 HTRF, 3 h; series mostly up to 154 µM; activation (H2AX phosphorylation): at the top concentration
Description: National Center for Advancing Translational Sciences [NCATS]
NIH Chemical Genomics Center [NCGC]
U.S. Environmental Protection Agency [EPA]
National Institutes of Environmental Health Sciences [NIEHS]
National Toxicology Program [NTP]
U.S. Food and Drug Administration [FDA]
HTRF phospho-H2AX (Ser139) assay (Cisbio Bioassays, US) enables the quantitative detection of the histone variant H2AX when phosphorylated on serine 139. When double-stranded DNA breaks, either by ionizing radiation or endogenous physiological processes, H2AX becomes phosphorylated at Ser139. This phospho-Ser139 serves as a sensitive biomarker for the detection of such breaks, localizing the site of DNA repair. So, HTRF phospho-H2AX Ser139 is a pertinent assay to study genome stability, the cell cycle, DNA repair, and it serves as a biomarker for cancer, and to understand aging. Wild type CHO-K1 cells were used to identify the inducers of Phospho-H2AX Ser 139 from the Tox21 10K compound collections.
Tox21 Assay Protocol Summary:
The CHO-K1 cells suspended in culture medium containing 10% FBS were dispensed at 1000 cells/ 3 ul/well in 1536-well white wall/solid bottom plates (Greiner Bio-One North America, NC) using a Multidrop Combi (Thermo Fisher Scientific Inc., Waltham, MA). After the assay plates were incubated at 37C overnight, 23 nl of compounds at 15 concentrations (from 5-48 columns) or positive control (from 1 to 4 columns) were transferred to the assay plates using a Pintool station (Wako, San Diego, CA) into each well resulting in a final DMSO concentration of 0.76%. After 3hr incubation at 37C, 1 uL/well Supplemented Lysis buffer (diluted 100 fold blocking reagent in lysis buffer) (HTRF Phospho-H2A.X (S139) Assay kit from Cisbio US Inc., Bedford, MA) was added using a Flying Reagent Dispenser (FRD) (Aurora Discovery, CA). After 10sec spin at 1000 rpm in a plate centrifuge, the assay plates were incubated at room temperature for 30 min. Then followed by the addition of 1 uL/well detection buffer (containing a mixture of two antibodies, one labeled with cryptate, Anti pH2AX (S139)-K and another labeled with d2, Anti H2AX-d2) using FRD. After incubation at room temperature for 24 hr, the time resolved fluorescence at excitation 320 nm and emissions at 665 nm and 620 nm was measured using an Envision plate reader (PerkinElmer, Waltham, MA).
% is scaled to controls: 0 for no effect and ±100 for the full control effect; potency is read from the fitted curve at half-maximal effect.

| Compound | activation (H2AX phosphorylation) | Potency |
| --- | --- | --- |
| CCOC(C)OCC | -0.382% |  |
| Cc1ccc(NC(=O)c2ccc(CN3CCN(C)CC3)cc2)cc1Nc1nccc(-c2cccnc2)n1 | -3.15% [at 70.9 µM] |  |
| Nc1ncnc2c1ncn2[C@@H]1O[C@H](CO)[C@@H](O)[C@H]1O |  | 31 µM (active) |
| CCCCCCCCCCCCN1CCOCC1 | 0.11% |  |
| CCCCCCCCNC | 1.62% |  |
| COC(=O)Cc1cccc2ccccc12 | -0.554% |  |
| Cc1ccc2c(Cl)cc(Cl)c(O)c2n1 | -0.274% [at 70.9 µM] |  |
| O=C(N[C@@H](Cc1ccccc1)[C@@H](O)C(=O)N1C[C@@H](O)[C@@H](O)C1)c1cc2cc(Cl)ccc2[nH]1 | -2.38% |  |
| CC(=O)Nc1ccn(C2COC(COC(=O)c3ccccc3)O2)c(=O)n1 (stereo not given) | -0.616% [at 70.9 µM] |  |
| O=C(O)COCC(=O)O | -1.82% |  |
| Clc1cc(Cl)c2c(c1)N=C1CCCCCN1C2 | -4.25% [at 70.9 µM] |  |
| O=C(Nc1ccc2c(c1)Cc1ccccc1-2)C(F)(F)F | -0.841% |  |
| N#CCCCC(C#N)CCC#N (stereo not given) | -1.38% |  |
| NCCOCCOCCN | -1.09% |  |
| CCCN(C1CCN(C(=O)C2CCNCC2)CC1)[C@@H]1CCc2ccc(OC)cc2C1 | -3.62% |  |
| O=C(OC1C[C@H]2CC[C@@H](C1)[N+]21CCCC1)C(O)(c1ccccc1)c1ccccc1 (stereo not given in full) | -0.544% [at 70.9 µM] |  |
| CCC(=O)O[C@@H]1C[C@H]2CC[C@]1(C)C2(C)C | -1.37% |  |
| CC/C=C/CCO | -0.826% |  |
| C=C(C)C(=O)OCCCCCCCCCCOC(=O)C(=C)C | -1.09% |  |
| C=C[Si]1(C)O[Si](C)(C=C)O[Si](C)(C=C)O[Si](C)(C=C)O1 (stereo not given) | -0.747% |  |

| Compound | activation (H2AX phosphorylation) | Potency |
| --- | --- | --- |
| CCCOC(C)=O | -1.09% |  |
| CC(O)CN (stereo not given) | -0.866% |  |
| CCCC(=O)OCc1ccccc1 | 0.171% |  |
| CCCc1ccc(OC)cc1 | -2.87% |  |
| O=C(O)c1ccc2cc(O)ccc2c1 | 0.0289% |  |
| CC[C@H](NC(C)C)[C@H](O)c1ccc(O)c2[nH]c(=O)ccc12 | -0.0529% [at 70.9 µM] |  |
| C/C(=C(\CCO)SS/C(CCO)=C(\C)N(C=O)Cc1cnc(C)nc1N)N(C=O)Cc1cnc(C)nc1N | -0.199% [at 70.9 µM] |  |
| CC(C)(C)c1ccc(CCC=O)cc1 | -0.015% |  |
| [O-][n+]1ccc(Cl)cc1 | -4.09% |  |
| Cc1ccc2ccccc2c1[N+](=O)[O-] | 5.34% |  |
| CC(O)C(C)O (stereo not given) | -0.992% |  |
| Cc1c(Cl)cccc1Nc1ccccc1C(=O)O | -2.19% [at 70.9 µM] |  |
| C[Si](C)(C)O[Si](C)(C)O[Si](C)(C)C | -0.854% |  |
| C(/C=C/C=C/Nc1ccccc1)=Nc1ccccc1 | 0.459% |  |
| C1=COCCC1 | -0.154% |  |
| O=C(c1ccco1)N1CCNCC1 | -0.25% [at 70.9 µM] |  |
| CCC(=O)O[C@]1(C(=O)COC)[C@@H](C)C[C@H]2[C@@H]3CCC4=CC(=O)C=C[C@]4(C)C3(F)[C@@H](O)C[C@@]21C (stereo not given in full) | 0.471% [at 70.9 µM] |  |
| N#C[C@@H]1CC(F)(F)CN1C(=O)CNC1CC2CCC(C1)N2c1ncccn1 (stereo not given in full) | 0.0889% |  |
| COc1ccc(/C=C/c2cc(OC)cc(=O)o2)cc1 | -1.3% [at 70.9 µM] |  |
| CC(C)CC(C)(C)C | -1.37% |  |
